Several values for one entry are separate records, joined by “and”; a condition that tells them apart may be missing. Equal values may be shown once. In all, about 5,500 compounds went through this assay and about 2,000 (36%) were called active. Inconclusive results (about 18%) are left out. This is one part of the list. A number with no mark means an inactive call. Rule as the data show it: active = normalized growth mostly below about 0.91 (no sharp cut-off); inconclusive = no clear call, values can overlap the other calls; inactive = mostly above about 0.92.
Assay: chemical genetic growth profiling, strain panel (AID 1159580);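 also: tested at 20 µM; growth read once vehicle control cultures reached saturation at 30 °C; 1 = growth at the plate median or of vehicle wells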
Settings: S. cerevisiae deletion strains, growth OD

## O=[N+]([O-])O[C@H]1CO[C@H]2[C@@H]1OC[C@H]2O[N+](=O)[O-]
Locus YAL013W, strain DEP1, stronger effect = lower value
  normalized growth: 1.01
Locus YAL021C, strain ccr4, stronger effect = lower value
  normalized growth: 0.993
Locus YAL026C, strain drs2, stronger effect = lower value
  normalized growth: 1.01
Locus YAL030W, strain snc1, stronger effect = lower value
  normalized growth: 1
Locus YBL061C, strain skt5, stronger effect = lower value
  normalized growth: 1
Locus YBR009C, strain hhf1, stronger effect = lower value
  normalized growth: 1
Locus YBR021W, strain FUR4, stronger effect = lower value
  normalized growth: 1.01
Locus YBR023C, strain chs3, stronger effect = lower value
  normalized growth: 0.984
Locus YBR171W, strain sec66, stronger effect = lower value
  normalized growth: 0.993
Locus YBR229C, strain ROT2, stronger effect = lower value
  normalized growth: 1.01
Locus YBR231C, strain swc5, stronger effect = lower value
  normalized growth: 0.981
Locus YBR279W, strain paf1, stronger effect = lower value
  normalized growth: 0.978
Locus YCL011C, strain gbp2, stronger effect = lower value
  normalized growth: 0.99
Locus YCL016C, strain dcc1, stronger effect = lower value
  normalized growth: 0.97
Locus YCL029C, strain bik1, stronger effect = lower value
  normalized growth: 1.03
Locus YCL061C, strain MRC1, stronger effect = lower value
  normalized growth: 0.985
Locus YCL069W, strain vba3, stronger effect = lower value
  normalized growth: 0.999
Locus YCR088W, strain abp1, stronger effect = lower value
  normalized growth: 0.985
Locus YDL005C, strain med2, stronger effect = lower value
  normalized growth: 0.991
Locus YDL035C, strain GPR1, stronger effect = lower value
  normalized growth: 1.03
Locus YDL040C, strain nat1, stronger effect = lower value
  normalized growth: 0.999
Locus YDL074C, strain BRE1, stronger effect = lower value
  normalized growth: 1.01
Locus YDL101C, strain DUN1, stronger effect = lower value
  normalized growth: 1
Locus YDL134C, strain PPH21, stronger effect = lower value
  normalized growth: 1.01
Locus YDL185W, strain tfp1, stronger effect = lower value
  normalized growth: 1.01
Locus YDL192W, strain arf1, stronger effect = lower value
  normalized growth: 1.02
Locus YDR001C, strain nth1, stronger effect = lower value
  normalized growth: 0.991
Locus YDR069C, strain doa4, stronger effect = lower value
  normalized growth: 1
Locus YDR101C, strain arx1, stronger effect = lower value
  normalized growth: 0.989
Locus YDR137W, strain rgp1, stronger effect = lower value
  normalized growth: 0.971
Locus YDR159W, strain sac3, stronger effect = lower value
  normalized growth: 1.01
Locus YDR162C, strain NBP2, stronger effect = lower value
  normalized growth: 1.02
Locus YDR195W, strain ref2
  normalized growth: 0.977
Locus YDR297W, strain sur2, stronger effect = lower value
  normalized growth: 0.99
Locus YDR318W, strain mcm21, stronger effect = lower value
  normalized growth: 1.05
Locus YDR334W, strain swr1, stronger effect = lower value
  normalized growth: 0.991
Locus YDR335W, strain msn5, stronger effect = lower value
  normalized growth: 0.995
Locus YDR388W, stronger effect = lower value
  normalized growth: 1.02
Locus YDR392W, strain spt3, stronger effect = lower value
  normalized growth: 0.91
Locus YDR502C, strain sam2, stronger effect = lower value
  normalized growth: 1.03
Locus YEL003W, strain gim4, stronger effect = lower value
  normalized growth: 1
Locus YEL037C, strain rad23, stronger effect = lower value
  normalized growth: 0.995
Locus YEL061C, strain CIN8 (second series), stronger effect = lower value
  normalized growth: 0.99
Locus YEL061C, strain CIN8, stronger effect = lower value
  normalized growth: 1.01
Locus YER015W, strain faa2, stronger effect = lower value
  normalized growth: 1.01
Locus YER016W, strain bim1, stronger effect = lower value
  normalized growth: 1
Locus YER110C, stronger effect = lower value
  normalized growth: 1.02
Locus YER111C, strain swi4, stronger effect = lower value
  normalized growth: 0.979
Locus YER155C, strain BEM2 (second series), stronger effect = lower value
  normalized growth: 0.998
Locus YER155C, strain BEM2, stronger effect = lower value
  normalized growth: 1.01
Locus YER167W, strain BCK2, stronger effect = lower value
  normalized growth: 1.02
Locus YFR010W, strain ubp6, stronger effect = lower value
  normalized growth: 1
Locus YGL078C, strain dbp3, stronger effect = lower value
  normalized growth: 1.02
Locus YGL086W, strain mad1, stronger effect = lower value
  normalized growth: 1.01
Locus YGL167C, strain pmr1, stronger effect = lower value
  normalized growth: 1
Locus YGL173C, strain kem1, stronger effect = lower value
  normalized growth: 1
Locus YGL227W, strain vid30, stronger effect = lower value
  normalized growth: 0.986
Locus YGL240W, strain doc1, stronger effect = lower value
  normalized growth: 0.988
Locus YGL248W, strain PDE1, stronger effect = lower value
  normalized growth: 0.999
Locus YGL253W, strain hxk2, stronger effect = lower value
  normalized growth: 1.01
Locus YGR078C, strain PAC10, stronger effect = lower value
  normalized growth: 1.03
Locus YGR135W, strain pre9, stronger effect = lower value
  normalized growth: 1.04
Locus YGR252W, strain gcn5, stronger effect = lower value
  normalized growth: 1.3 [resistant] (active)
Locus YHR013C, strain ard1, stronger effect = lower value
  normalized growth: 0.971
Locus YHR027C, strain rpn1, stronger effect = lower value
  normalized growth: 0.998
Locus YHR030C, strain SLT2, stronger effect = lower value
  normalized growth: 1.01 and 0.95
Locus YHR079C, strain IRE1 (second series), stronger effect = lower value
  normalized growth: 1.02
Locus YHR079C, strain IRE1, stronger effect = lower value
  normalized growth: 0.956
Locus YHR094C, strain hxt1, stronger effect = lower value
  normalized growth: 1.02
Locus YHR129C, strain ARP1, stronger effect = lower value
  normalized growth: 1.01
Locus YHR142W, strain chs7, stronger effect = lower value
  normalized growth: 0.991
Locus YHR200W, strain rpn10, stronger effect = lower value
  normalized growth: 1.02
Locus YIL066C, strain RNR3, stronger effect = lower value
  normalized growth: 1.02
Locus YIL073C, strain SPO22, stronger effect = lower value
  normalized growth: 1.06
Locus YIL125W, strain kgd1, stronger effect = lower value
  normalized growth: 1.01
Locus YIR030C, strain dcg1, stronger effect = lower value
  normalized growth: 1.01
Locus YJL092W, strain hpr5, stronger effect = lower value
  normalized growth: 0.999
Locus YJL095W, strain BCK1 (second series), stronger effect = lower value
  normalized growth: 0.992
Locus YJL095W, strain BCK1, stronger effect = lower value
  normalized growth: 1.01 and 0.925
Locus YJL115W, strain asf1, stronger effect = lower value
  normalized growth: 0.991
Locus YJL129C, strain trk1, stronger effect = lower value
  normalized growth: 0.991
Locus YJL134W, strain LCB3, stronger effect = lower value
  normalized growth: 1.02
Locus YJL154C, strain vps35, stronger effect = lower value
  normalized growth: 0.998
Locus YJL164C, strain tpk1, stronger effect = lower value
  normalized growth: 0.988
Locus YJL166W, strain qcr8, stronger effect = lower value
  normalized growth: 0.984
Locus YJL168C, strain set2, stronger effect = lower value
  normalized growth: 1
Locus YJL187C, strain SWE1 (second series), stronger effect = lower value
  normalized growth: 1.01
Locus YJL187C, strain SWE1, stronger effect = lower value
  normalized growth: 1

Reference: PubChem BioAssay AID1159580 (chemical genetic matrix, 2015)
